Consider 52 molecules from PubChem BioAssay AID1053117 (Broad Institute, 2014).

Potency and affinity values are given separately. The source made the active and inactive calls.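 The calls were made as follows: active = compounds lowering cell ATP signal with a fitted half-effect dose at most twice the top valid dose; inconclusive = flat curve with 30 to 70% signal loss, or bad fit; inactive = wrong direction, flat within 30%, or weaker than limit.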

A short description of this assay: HEK293 cell cytotoxicity, dose response, cytotoxicity control, cherry-picks, set 5 (AID 1053117).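 Also: more negative means greater loss of ATP signal and more cytotoxicity.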 As to conditions: HEK293T viability, CellTiter-Glo ATP luminescence, 72 h; series mostly up to 26 µM.

As to `CN1c2ccc(-c3ccccc3)cc2[C@H]2[C@H](CCN2C(=O)CN2CCOCC2)[C@H]1CO`, the molecule was called inactive. As to `CCOC(=O)c1cnc(SCc2nc(N)nc(Nc3ccc(OC)cc3)n2)nc1N`, the outcome was inactive. The value for `CN1c2ccc(-c3ccccc3)cc2[C@@H]2[C@@H](CCN2C(=O)CN2CCOCC2)[C@H]1CO` was “inactive”; that for `N#Cc1ccc(-c2ccc3c(c2)[C@@H]2[C@@H](CCN2S(=O)(=O)c2cccc(F)c2)[C@@H](CO)N3)cc1` was “inactive”.

`C[C@H](O)C#Cc1ccc2c(c1)O[C@@H](CN(C)C)[C@H](C)CN([C@@H](C)CO)S2(=O)=O`: the result was inactive. The value for `CO[C@@H]1CN(C)C(=O)c2cc(NC(=O)Nc3ccc(Cl)c(Cl)c3)ccc2OC[C@H](C)NC[C@@H]1C` was “inactive”. With `Cc1cccc(N2CCN(S(=O)(=O)c3cn(C)cn3)CC2)c1C`, the outcome was inactive. The value for `COC(=O)C[C@H]1CC[C@H]2[C@H](COc3ccc(NC(=O)Cc4cccs4)cc3C(=O)N2C)O1` was “inactive”; that for `N#C[C@H]1[C@@H](c2ccccc2C2=CCCCC2)[C@@H](CO)N1S(=O)(=O)c1ccccc1` was “inactive”; that for `Cc1ccc([N+](=O)[O-])cc1NC(=O)CN(C(=O)c1ccccc1Cl)C1CCCCC1` was “inactive”.

For `C[C@@H]1CN([C@@H](C)CO)C(=O)c2cc(-c3ccccc3)cnc2O[C@@H]1CN(C)C(=O)c1cccc(F)c1`, the molecule was classed as inactive. The value for `CCN(Cc1ccncc1)C(=O)c1ccc2c(c1)S(=O)(=O)c1ccccc1C2=O` was “inactive”. `CO[C@H]1CN(C)C(=O)c2cc(NC(C)=O)ccc2OC[C@@H](C)N(C(=O)CN2CCOCC2)C[C@H]1C`: the call was inactive. The value for `CCc1ccc(NC(=O)CSc2nnc(-c3ccco3)o2)cc1` was “inactive”. The value for `COCC(=O)Nc1ccc2c(c1)C(=O)N(C)[C@H]1CC[C@H](CC(=O)NCc3ccccc3Cl)O[C@H]1CO2` was “inactive”. The value for `O=C(NCc1ccccc1)c1ccc(-c2cn[nH]c2)c2ccoc12` was “inactive”; that for `COc1ncccc1C(=O)NC1CCCc2c1cnn2-c1ccc(C)c(C)c1` (configuration not stated) was “inactive”; that for `Cc1ccc(NC(=O)COC(=O)c2cc(Cl)ccc2[N+](=O)[O-])c(C)c1` was “inactive”. Regarding `COC(=O)C[C@H]1CC[C@@H]2[C@@H](COc3ccc(NC(=O)Cc4cccs4)cc3C(=O)N2C)O1`, the result was inactive. The value for `CCc1nc2c(OCCc3cccc(OC)c3)cccn2c1N(C)C(=O)c1ccc(C)cc1` was “inactive”; that for `COc1ccccc1CC(=O)OC(C)C(=O)Nc1ccc(S(=O)(=O)N2CCCCC2)cc1` (configuration not stated) was “inactive”. The value for `Cc1ccc(CS(=O)Cc2ccc(C(=O)NC3CCCC(C)C3C)o2)cc1` (configuration not stated) was “inactive”; that for `COc1ccccc1CNc1nc(NCc2cnc(C)cn2)c2sccc2n1` was “inactive”; that for `COc1ccc(-c2oc3ncnc(NCCCN4CCOCC4)c3c2-c2ccc(OC)cc2)cc1` was “inactive”. The value for `CS(=O)(=O)N1CCN(c2ccc(NC(=O)c3ccc([N+](=O)[O-])o3)cc2)CC1` was “inactive”.

Take `C[C@H](CO)N1C[C@H](C)[C@H](CN(C)Cc2ccc(-c3ccccc3)cc2)Oc2ccc(NC(=O)C3CCCCC3)cc2C1=O`: the molecule was called inactive. As to `COC(=O)C[C@@H]1CC[C@H]2[C@H](COc3ccc(NC(=O)Cc4cccs4)cc3C(=O)N2C)O1`, the call was inactive.

Regarding `N#C[C@@H]1[C@H](c2ccccc2C2=CCCCC2)[C@@H](CO)N1S(=O)(=O)c1ccccc1`, the call was inactive. The value for `O=C(c1cccnc1)N1C[C@H]2[C@@H](c3ccccc31)[C@@H](CO)N2CC1CCCC1` was “inactive”; that for `COC(=O)C[C@@H]1CC[C@@H]2[C@H](COc3ccc(NC(=O)Cc4cccs4)cc3C(=O)N2C)O1` was “inactive”; that for `Cc1ccc(Nc2nnc(SCc3ccccc3)s2)cc1` was “inactive”. The value for `C[C@H](CO)N1C[C@H](C)[C@H](CN(C)Cc2ccccc2)Oc2ncc(-c3ccccc3)cc2C1=O` was “inactive”; that for `CN(C)C(=O)c1ccc(-c2ccc3c(c2)[C@@H]2[C@@H](CCN2C(=O)c2ccc(F)cc2)[C@@H](CO)N3C)cc1` was “inactive”. The value for `C[C@H]1CN([C@@H](C)CO)C(=O)c2cc(NC(=O)C3CCCCC3)ccc2O[C@H]1CN(C)Cc1ccc(-c2ccccc2)cc1` was “inactive”; that for `COc1cccc(CN2CCN(C(=O)c3ccc(-c4ccccc4)cc3)CC2)c1OC` was “inactive”; that for `CC(C)(C)[S@](=O)N1Cc2cc(C(=O)NCc3ccccc3F)nc(-c3cccc(-c4cncnc4)c3)c2[C@@H]1CCO` was “inactive”.

On to `COc1ccc(CN(C2CCCC2)S(=O)(=O)c2ccc(-n3cnnn3)cc2)cc1OC`, for which the molecule was called inactive.

As to `COC(=O)C[C@H]1CC[C@@H]2[C@H](COc3ccc(NC(=O)Cc4cccs4)cc3C(=O)N2C)O1`, the molecule was called inactive. The value for `O=C(c1cccnc1)N1C[C@H]2[C@@H](c3ccccc31)[C@H](CO)N2CC1CCCC1` was “inactive”; that for `CN(C)c1ccc(-c2ccnc3c2CC(C)(C(=O)NCC2CC2)O3)cc1` (configuration not stated) was “inactive”; that for `C[C@H](CO)N1C[C@H](C)[C@H](CN(C)C(=O)Nc2cccc3ccccc23)Oc2c(NC(=O)Nc3ccc(C(F)(F)F)cc3)cccc2C1=O` was “inactive”. As for `N#C[C@H]1[C@H](c2ccccc2C2=CCCCC2)[C@H](CO)N1S(=O)(=O)c1ccccc1`, the result was inactive. The value for `CCOc1ccccc1NC(=O)c1c(NC(=O)CCC(=O)O)sc2c1CCCCC2` was “inactive”. The value for `N#C[C@@H]1[C@H](c2ccccc2C2=CCCCC2)[C@H](CO)N1S(=O)(=O)c1ccccc1` was “inactive”; that for `O=C(c1cccnc1)N1C[C@@H]2[C@H](c3ccccc31)[C@H](CO)N2CC1CCCC1` was “inactive”; that for `CCC(C)(C)NC(=O)C(OC(=O)c1ccco1)c1ccccc1OC` (configuration not stated) was “inactive”. The value for `COc1cccc(-c2ccc3c(c2)[C@@H]2[C@@H](CCN2S(=O)(=O)c2cccc(OC)c2)[C@@H](CO)N3)c1` was “inactive”; that for `C[C@@H]1CN([C@H](C)CO)C(=O)c2cc(-c3ccccc3)cnc2O[C@H]1CN(C)Cc1ccccc1` was “inactive”; that for `N#C[C@H]1[C@@H](c2ccccc2C2=CCCCC2)[C@H](CO)N1S(=O)(=O)c1ccccc1` was “inactive”. For the molecule `Cn1cnc(S(=O)(=O)N2CCN(c3ccccc3)CC2)c1`, the outcome was inactive. The value for `COC(=O)C[C@@H]1CC[C@@H]2[C@@H](COc3ccc(NC(=O)Cc4cccs4)cc3C(=O)N2C)O1` was “inactive”; that for `O=C(Nc1ccccc1F)N1C[C@@H]2[C@H](c3ccccc31)[C@H](CO)N2C(=O)C1CC1` was “inactive”.
